Measured values as given in publication PMC7819943, “Rice protein-binding microarrays: a tool to detect cis-acting elements near promoter regions in rice”.
The full ranking holds about 35,000 sequences; the median of “fluorescence intensity (a.u.)” is about 10,000, and the highest 2% start at about 52,000. The full list was thinned out, with the highest values kept by preference.

target: T1, OsWOX13 (Oryza sativa, UniProt Q5QMM3 1-267); test: protein-binding microarray (RPBM); PBS, 2% BSA, 51.3 ng/ul salmon testes DNA, 50 uM zinc acetate, 200 nM TF, 25 C, 1 h; high values mean tight binding; settings: protein: recombinant; tags: N-terminal polyhistidine and DsRed monomer fusion (pET32a); label: CyDye5-dUTP incorporated in the synthesized complementary strand; 3' TTTTT single-stranded linker to array surface; dsDNA, one strand shown
T1 sequence: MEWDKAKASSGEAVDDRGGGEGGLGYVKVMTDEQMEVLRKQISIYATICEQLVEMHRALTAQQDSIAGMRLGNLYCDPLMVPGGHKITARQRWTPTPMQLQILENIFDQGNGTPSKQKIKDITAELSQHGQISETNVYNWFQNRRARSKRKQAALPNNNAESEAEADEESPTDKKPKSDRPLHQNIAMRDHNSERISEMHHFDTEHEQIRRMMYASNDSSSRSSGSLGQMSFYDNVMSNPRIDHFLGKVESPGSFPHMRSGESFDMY
Procedure, shortened: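 Binding signal is reported as fluorescence intensity per feature (arbitrary units) from an Axon 4000B scanner. Incubation used 200 nM of each Ni–NTA-purified, N-terminally polyhistidine- and DsRed-fused transcription factor from E. coli BL21-CodonPlus on a double-stranded custom Agilent array for 1 h at 25 °C, with 50 µM zinc acetate in the buffer, followed by washing.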

Point of comparison: “TTGGTGTAATTGACATGCGGGCCCACAATTTTATTATTTTCGGAGTCACCTAGTGCAG”, binding signal 23800 fluorescence intensity (a.u.). Against it:
- CCATTTCTTGCTGATGATTGATGATGAACATTTCTAATAGCGGAGTCACCTAGTGCAG — higher, 27400 fluorescence intensity (a.u.)
- TACTATGATTTTCTTTGAATTCAGGTCCTTGCGATTCCAGCGGAGTCACCTAGTGCAG — lower, 3510 fluorescence intensity (a.u.)
- TGGATAATTAAGCTCATGAGACGACAACGAACAATGAATGCGGAGTCACCTAGTGCAG — lower, 8610 fluorescence intensity (a.u.)
- AGATGTTTGAATAATTGATACAATATCAGGAGCGAATATGCGGAGTCACCTAGTGCAG — lower, 4430 fluorescence intensity (a.u.)
- TGAAATTTCTCTTCATTTTGTTTTAAATCCTGGACAGACACGGAGTCACCTAGTGCAG — lower, 3370 fluorescence intensity (a.u.)
- CAACCAATAAATTAGAACTCCATCTCGATCATGGTGTTATCGGAGTCACCTAGTGCAG — lower, 4370 fluorescence intensity (a.u.)
- GGCTTGATTTATTGATTTGTTCTTTAGTACTCCAGTTCAACGGAGTCACCTAGTGCAG — higher, 25700 fluorescence intensity (a.u.)
- ATAAATTAGCACCCACCTCTGCCTTCCTACCTTCCCCTCCCGGAGTCACCTAGTGCAG — higher, 24900 fluorescence intensity (a.u.)
- GAGAGAGAGATCAGCACATGATTGATTAAATATTAGCTTACGGAGTCACCTAGTGCAG — lower, 19100 fluorescence intensity (a.u.)
- TTAATTGGATATATGATGTTGCAAATTTGCCTATTCAGAACGGAGTCACCTAGTGCAG — higher, 27000 fluorescence intensity (a.u.)
- GCATGAAGACATCAATTAATTAATTGCATGGTTACATGCACGGAGTCACCTAGTGCAG — higher, 37200 fluorescence intensity (a.u.)
- AATAATTAATTAATCATAGCTTGCAACTGCATATGTAGGGCGGAGTCACCTAGTGCAG — higher, 56700 fluorescence intensity (a.u.)
- CCTAATTAATCCATAATTATCAAAAGTTTACTGTAGCATCCGGAGTCACCTAGTGCAG — higher, 62800 fluorescence intensity (a.u.)
- TCCATAATTAGCGGCTGATTACTGTAGCATCACTGTAGCACGGAGTCACCTAGTGCAG — higher, 31200 fluorescence intensity (a.u.)
- TCATCAGTTAATTAATACATGCATATTATATTATATAGGGCGGAGTCACCTAGTGCAG — lower, 20200 fluorescence intensity (a.u.)
- ATGATTAGCAGCTGATTACTGTAGCATTACTGTAGCAAATCGGAGTCACCTAGTGCAG — higher, 45200 fluorescence intensity (a.u.)
- ATTAATCCATAATTAGCAAATGTTTACTGTAGCATCACATCGGAGTCACCTAGTGCAG — lower, 13800 fluorescence intensity (a.u.)
- ATTAATCCACAATTATCAAAAGTTTACTGTAGCATCACATCGGAGTCACCTAGTGCAG — lower, 5730 fluorescence intensity (a.u.)
- TGTAATAGTGGGTTAATTAATTAGCTTGCCAGCTTCAGGGCGGAGTCACCTAGTGCAG — lower, 21900 fluorescence intensity (a.u.)
- TCCATAATTAGCAGCTGATTACTGTAGTATTACTGTAGCACGGAGTCACCTAGTGCAG — higher, 60800 fluorescence intensity (a.u.)
- ATTGATAACGGCAGACTAACTGATACGACAGAGATGGTCACGGAGTCACCTAGTGCAG — lower, 7620 fluorescence intensity (a.u.)
- CCGGATTGCTGGATCATTTTCTTCTCGGCCCATTGGACTCCGGAGTCACCTAGTGCAG — lower, 3410 fluorescence intensity (a.u.)
- ATGATTACTAAAACTGTACTTAAAGGCAATGGTTTCTGTACGGAGTCACCTAGTGCAG — lower, 13900 fluorescence intensity (a.u.)
- CATTGATTGGATCGTACGCTTGTGTTGCATGACCAATGATCGGAGTCACCTAGTGCAG — higher, 44200 fluorescence intensity (a.u.)
- AATCCATGATTATCACATATTTACTGTAGAACTACATTGTCGGAGTCACCTAGTGCAG — lower, 11200 fluorescence intensity (a.u.)
- TTAAATATAGTTAATTAAACTAGCTAGCTCCTCCGATCCTCGGAGTCACCTAGTGCAG — lower, 12800 fluorescence intensity (a.u.)
- CAAAATTGGCTCCTCACCCTTGTGCAGATGCAGCCTTCTTCGGAGTCACCTAGTGCAG — lower, 13700 fluorescence intensity (a.u.)
- CTCTCTCCTTGGCCTCTTCCTCCCTGGTCGGTAGCGCAGCCGGAGTCACCTAGTGCAG — higher, 59600 fluorescence intensity (a.u.)
- GTAGGATTGGATGGATATAGGAGCCTGCCTTGCCTTCCTCCGGAGTCACCTAGTGCAG — lower, 6030 fluorescence intensity (a.u.)
- CTTTGTAGACTGACAGTGATAGTATTGTACTGCTATACGTCGGAGTCACCTAGTGCAG — lower, 9250 fluorescence intensity (a.u.)
- TGGGCGGTTAATTTGACTTCGATGTTCAGTACCTTGTGGGCGGAGTCACCTAGTGCAG — lower, 4180 fluorescence intensity (a.u.)
- CTAGTAATAACACTGACATCAATTAGCAATTTAGCATCCGCGGAGTCACCTAGTGCAG — lower, 13200 fluorescence intensity (a.u.)
- CTTGGCTGAAACAAATCAATTAACATCACAAACAGGAGAACGGAGTCACCTAGTGCAG — lower, 11300 fluorescence intensity (a.u.)
- TTCGGTTTTATTTTAATTGACATTTTGGACAATGATACGGCGGAGTCACCTAGTGCAG — higher, 27900 fluorescence intensity (a.u.)
- CTTAATTAATATAATCGGCAGGAGCTCACTGTTTGTTAACCGGAGTCACCTAGTGCAG — higher, 52800 fluorescence intensity (a.u.)
- TCGTAAATTAATTATTAATAATATACTAATGGTATCCCCACGGAGTCACCTAGTGCAG — higher, 53900 fluorescence intensity (a.u.)
- TCATAACTATTTTAATTGACATACAAACAATGAGGCGGCACGGAGTCACCTAGTGCAG — higher, 58300 fluorescence intensity (a.u.)
- ACATTAATGATTAGAGACCATATTGTCATCAACTATTGTACGGAGTCACCTAGTGCAG — higher, 30800 fluorescence intensity (a.u.)
- ACATTAATGATTAGAGACTATATTGTCTCTAACTGTTGTACGGAGTCACCTAGTGCAG — higher, 39900 fluorescence intensity (a.u.)
- GTTAATGATTAATTAGAGCATTTGTTGTCTCAACTATTGTCGGAGTCACCTAGTGCAG — higher, 58600 fluorescence intensity (a.u.)
- TCATCGTGGTATTAATTATTTAATAATTATAAATATATTTCGGAGTCACCTAGTGCAG — lower, 10200 fluorescence intensity (a.u.)
